The text below walks through data of PubChem BioAssay (NCATS).

A number with no mark means an inactive call. Results filed as inconclusive are left out. Active and inactive are the calls of the source. Unless noted, calls come from the whole dose curve; as a rule, active = well fitted curve in the direction sought with a large enough effect; inconclusive = small, poorly fitted or top-dose-only effect, or another doubt; inactive = no such curve, though single readings can be large; an effect the other way counts as inactive or inconclusive.

For test [1], the target named is Lysosomal acid glucosylceramidase (Homo sapiens) (UniProt P04062). In words: Glucocerebrosidase-p2 (AID 348; in the data active = potency below about 10 µM; note: potency is the fitted concentration of half-maximal effect). Conditions: purified GBA, blue fluorogenic substrate, 40 min. A digest of the protocol: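 Normal human glucocerebrosidase (0.2 nM) with blue fluorogenic substrate (80 uM final) in citrate/phosphate pH 5.9 with 10mM sodium taurocholate, 0.01% tween-20; 40 min RT, NaOH/glycine stop; fluorescence Ex 365/Em 440; AC50 from a titration from 0.6 nM upwards.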
Sequence of Lysosomal acid glucosylceramidase (Homo sapiens) (P04062 whole entry, looked up): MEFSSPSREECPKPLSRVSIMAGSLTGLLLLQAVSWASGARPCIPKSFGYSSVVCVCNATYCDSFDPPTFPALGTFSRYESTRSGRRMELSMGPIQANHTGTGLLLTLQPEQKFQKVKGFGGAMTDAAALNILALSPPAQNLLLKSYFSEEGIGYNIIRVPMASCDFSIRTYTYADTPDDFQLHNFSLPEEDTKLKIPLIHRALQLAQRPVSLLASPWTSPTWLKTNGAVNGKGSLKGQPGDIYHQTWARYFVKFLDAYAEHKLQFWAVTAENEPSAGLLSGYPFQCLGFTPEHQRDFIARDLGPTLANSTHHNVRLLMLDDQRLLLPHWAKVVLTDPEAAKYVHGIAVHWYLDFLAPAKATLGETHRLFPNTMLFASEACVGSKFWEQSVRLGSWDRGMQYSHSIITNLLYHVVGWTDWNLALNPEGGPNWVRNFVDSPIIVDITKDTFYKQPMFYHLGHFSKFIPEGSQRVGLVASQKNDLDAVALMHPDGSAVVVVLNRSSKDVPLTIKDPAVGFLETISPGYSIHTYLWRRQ

A short description of test [2]: AP1 Signaling Pathway (AID 357; active = well fitted curve in either direction with a large enough effect, not every such curve was filed as active;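 note: ME-180 reporter cells stimulated with EGF at its EC50 level; % is set by controls: 0 for no effect and ±100 for the full control effect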). The conditions noted are these: ME-180 AP-1-bla reporter, EGF-induced, beta-lactamase ratio, 5 h; at 7.69 µM (top of the series) unless noted. A digest of the protocol: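 Beta-lactamase reporter under AP-1 response element, ME-180 background. Stimulus: EC50 EGF. Compound exposure 5 h, 37 °C. Detection: CCF4, 2.5 h RT, 460/530 nm. Values: AC50 from titration.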

In test [3] the target is Cytochrome P450 1A2 (Homo sapiens) (UniProt P05177). In words: p450-cyp1a2 (AID 410; calls by dose curve; note: potency is the fitted concentration of half-maximal effect). A digest of the protocol:
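Read-out is luminescence from luciferin produced by CYP1A2 demethylation of Luciferin-ME (100uM, at Km). Detection reagent stopped the 60 min NADPH-dependent reaction; signals were normalized to 57 uM furafylline.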

The nature of test [4]: NFAT Signaling Pathway (AID 444; active = well fitted curve in either direction with a large enough effect, not every such curve was filed as active;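 note: carbachol stimulus at about its EC50 of 1 µM final; % is set by controls: 0 for no effect and ±100 for the full control effect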). Conditions: Jurkat NFAT-bla M1, carbachol, beta-lactamase ratio, 5 h; at 7.69 µM (top of the series) unless noted. The method, boiled down:
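Read-out: CCF4 FRET ratio (460 nm/530 nm) after 1 h RT dye loading, used for %activity and AC50 from titration series. Cells: Jurkat NFAT-β-lactamase/M1 line, treated with compound plus 1 uM carbachol for 5 h, 37 °C.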

Test [5] is described as follows: Stat Signaling Pathway (AID 446; active = well fitted curve in either direction with a large enough effect, not every such curve was filed as active;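 note: ME-180 cervical cancer cells given 40 pM IL-6 alongside compound; SIE-controlled beta-lactamase reporter measured as 460/530 nm FRET emission ratio; % is set by controls: 0 for no effect and ±100 for the full control effect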). The conditions noted are these: ME-180 SIE beta-lactamase reporter, IL-6 stimulated, 5 h; at 7.69 µM (top of the series) unless noted. A digest of the protocol: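 Overnight-plated ME-180 cells bearing a STAT Inducible Element beta-lactamase reporter; 5 h co-exposure to compound and 40 pM IL-6; values normalized to 300 pM IL-6 and 125 nM JAK inhibitor controls.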

The target of test [6] is Glucocorticoid receptor (Homo sapiens) (UniProt P04150). As to the kind of experiment: GR-GFP Redistribution (AID 450;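 active = compounds whose dose series gives a full or clear partial fitted curve of increased nuclear translocation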; note: potency is the fitted concentration of half-maximal effect). The conditions noted are these: U2OS GR-GFP nuclear translocation, laser cytometry, 2 h.
Sequence of Glucocorticoid receptor (Homo sapiens) (P04150 whole entry, looked up): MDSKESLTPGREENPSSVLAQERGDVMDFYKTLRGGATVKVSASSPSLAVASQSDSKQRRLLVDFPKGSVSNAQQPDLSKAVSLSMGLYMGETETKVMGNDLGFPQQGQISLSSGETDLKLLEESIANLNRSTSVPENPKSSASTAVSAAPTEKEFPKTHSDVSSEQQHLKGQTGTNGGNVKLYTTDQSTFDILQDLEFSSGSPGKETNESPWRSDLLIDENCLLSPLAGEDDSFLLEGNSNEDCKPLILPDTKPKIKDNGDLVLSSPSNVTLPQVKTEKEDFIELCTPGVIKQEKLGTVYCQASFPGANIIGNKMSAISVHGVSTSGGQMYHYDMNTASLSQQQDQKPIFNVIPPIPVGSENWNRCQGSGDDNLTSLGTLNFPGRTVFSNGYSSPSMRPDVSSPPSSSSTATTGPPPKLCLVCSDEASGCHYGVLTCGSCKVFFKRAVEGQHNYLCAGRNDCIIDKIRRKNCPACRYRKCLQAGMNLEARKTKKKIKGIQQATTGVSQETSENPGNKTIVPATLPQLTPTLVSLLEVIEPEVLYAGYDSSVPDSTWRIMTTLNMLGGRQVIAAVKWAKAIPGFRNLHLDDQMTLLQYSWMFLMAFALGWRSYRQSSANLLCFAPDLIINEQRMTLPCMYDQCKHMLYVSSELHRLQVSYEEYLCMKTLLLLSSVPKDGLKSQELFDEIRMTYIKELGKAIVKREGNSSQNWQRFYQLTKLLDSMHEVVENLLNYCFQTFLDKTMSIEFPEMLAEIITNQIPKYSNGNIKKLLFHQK
The target is the same in test [7]. As to the kind of experiment: GR-EFC Redistribution (AID 451; calls by dose curve; note: potency is the fitted concentration of half-maximal effect). The conditions noted are these: CHO-K1 GR-EFC translocation, beta-gal luminescence, 2 h. The method, boiled down:
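Translocation of GR-ED fusion to nuclear EA restores b-gal, read by luminescence after 1 h room-temperature detection. Engineered CHO-K1 biosensor cells, 1,000/well, exposed 2 h at 37 C to titrations up to 46 uM final.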

Test [8] has as its target Mitogen-activated protein kinase 10 (Mus musculus) (UniProt Q61831). As to the kind of experiment: JNK3 AlphaScreen Assay (AID 530; active = well fitted curve in either direction with a large enough effect, not every such curve was filed as active;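 note: kinase came from lysate of stimulated human HepG2 cells; signal reports phosphorylation of biotinylated GST-cJun 1-79 at Ser73 with 10 µM ATP; % is set by controls: 0 for no effect and ±100 for the full control effect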). The method, boiled down:
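Kinase buffer: 20 mM Tris-HCl pH 7.6, 10 mM MgCl2, 1 mM DTT, 0.1 mM Na3VO4, 0.01% Tween-20; ATP 10 uM. Substrate biotin-GST-cJun(1-79), enzyme from activated HepG2 lysates. Detection by Ser73 phospho-antibody AlphaScreen.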
Background: Alpha assays give light when donor and acceptor beads are brought close together.

Test [9] concerns the target 3',5'-cyclic-AMP phosphodiesterase 4B (Homo sapiens) (UniProt Q07343). In words: qHTS Assay for Inhibitors of PDE-IV (AID 607; active = well fitted activation curve with a large enough effect in the main read-out, with a control signal flat, not every such curve was filed as active; note: % of control where 0% means no effect). A digest of the protocol: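 Live HEK293 cells with a modified cyclic nucleotide-gated (CNG) channel report intracellular cAMP via membrane-potential dye fluorescence (ex 535/em 590 nm). Endogenous PDE-IV was targeted. Compounds were tested at up to 22.9 uM final; RO 20-1724 100 uM served as control.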
On the technique in general: qHTS replaces the single test concentration by a dilution series.

Test [10] deals with Cytochrome P450 3A4 (Homo sapiens) (UniProt P08684). In words: qHTS Assay for Inhibitors and Substrates of Cytochrome P450 3A4 (AID 884). Note: potency is the fitted concentration of half-maximal effect; nearly all actives have a fitted effect of over 50% in size. A digest of the protocol: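 Luminescent readout of luciferin produced by CYP3A4 (20 nM) dealkylation of Luciferin-PPXE, 25 uM (its KM). NADPH-driven reaction ran 60 min at RT after 10 min compound preincubation; data scaled to 57 uM ketoconazole as 100% inhibition.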
Sequence of Cytochrome P450 3A4 (Homo sapiens) (P08684 whole entry, looked up): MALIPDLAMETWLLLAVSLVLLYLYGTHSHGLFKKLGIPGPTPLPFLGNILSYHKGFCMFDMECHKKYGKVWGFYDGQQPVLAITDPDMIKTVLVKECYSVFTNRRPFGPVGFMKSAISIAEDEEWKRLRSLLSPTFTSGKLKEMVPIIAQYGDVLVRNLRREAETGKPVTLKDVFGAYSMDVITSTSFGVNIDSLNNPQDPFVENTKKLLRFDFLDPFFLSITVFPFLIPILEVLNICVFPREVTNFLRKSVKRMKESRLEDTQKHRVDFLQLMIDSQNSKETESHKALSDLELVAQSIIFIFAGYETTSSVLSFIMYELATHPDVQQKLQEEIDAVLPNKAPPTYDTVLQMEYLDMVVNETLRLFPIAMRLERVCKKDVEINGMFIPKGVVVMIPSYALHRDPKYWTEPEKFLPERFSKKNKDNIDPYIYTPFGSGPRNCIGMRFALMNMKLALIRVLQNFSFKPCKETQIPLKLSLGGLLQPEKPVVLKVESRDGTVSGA

Test [11] has the same target. As to the kind of experiment: qHTS Assay for Activators of Cytochrome P450 3A4 (AID 885). Note: nearly all actives have a fitted effect of over 65% in size. A digest of the protocol: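 Using 20nM recombinant human CYP3A4 in potassium phosphate (200mM), substrate Luciferin-PPXE at 25uM, luminescent luciferin detection followed a 60-min RT NADPH reaction; data scaled to 57 uM ketoconazole.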
Test [12] addresses Cytochrome P450 2C19 (Homo sapiens) (UniProt P33261). As to the kind of experiment: qHTS Assay for Inhibitors and Substrates of Cytochrome P450 2C19 (AID 899). Note: potency is the fitted concentration of half-maximal effect; nearly all actives have a fitted effect of over 60% in size. A digest of the protocol:
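Reactions contain 5nM enzyme, 10uM Luciferin-H EGE (KM) and 50mM KPO4; compound preincubates 10 min at 37C, NADPH regeneration starts turnover for 60 min. Luminescence after detection reagent gives activity.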

Test [13] in a line: Confirmation and Secondary Assay for Modulators of Hemoglobin Beta Chain Splicing at IVS2 705 locus (AID 930).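 Note: HeLa cells stably expressing the EGFP-705 splicing reporter; GFP fluorescence per well restored by corrected splicing of the IVS2-705 intron in EGFP; % of control where 0% means no effect.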 A digest of the protocol: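 Fluorescence gain (488 nm laser, 500-520 nm PMT) reflects restored correct splicing of a mutant IVS2-705 intron inside EGFP in stably transfected HeLa cells after 2-day compound treatment.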
Test [14] deals with Ubiquitin carboxyl-terminal hydrolase 1 (Homo sapiens) (UniProt O94782). In words: Inhibitors of USP1/UAF1: Pilot qHTS (AID 504865).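 Note: rhodamine fluorescence freed from ubiquitin-rhodamine substrate followed over time; top concentration of the series differs between compounds; % is set by controls: 0 for no effect and ±100 for the full control effect; nearly all actives have a fitted effect of over 35% in size.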 A digest of the protocol:
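Kinetic fluorescence assay: 1nM USP1/UAF1, 15 min compound preincubation, then 150nM Ub-Rho; 480/540 nm.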

Test [15] in a line: Primary qHTS for small molecule stabilizers of the endoplasmic reticulum resident proteome: Secreted ER Calcium Modulated Protein (SERCaMP) assay (AID 1508630). Note: % is set by controls: 0 for no effect and ±100 for the full control effect. The method, boiled down:
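The SH-SY5Y reporter protocol was run at 3 concentrations up to 38.3 uM (primary) or 11 concentrations (follow-up): 16 h compound, 100 nM thapsigargin for 4 h, then extracellular luciferase luminescence.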

Test [16] in a line: Confirmation and Secondary Assay for Modulators of Hemoglobin Beta Chain Splicing at IVS2 654 locus (AID 910).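 Note: HeLa cells stably carrying EGFP split by mutant beta-globin IVS2-654 intron; per-well total GFP intensity by laser scanning cytometry after 2-day treatment; % of control where 0% means no effect.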 The method, boiled down:
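Readout: per-well total peak green fluorescence (488 nm ex, 500–520 nm em) from objects 5–250 µm, reflecting correct splicing of an EGFP-654 reporter. Compounds were applied for 2 days at 37 °C to overnight-plated HeLa EGFP-654 cells; controls were DMSO and 500 nM IVS2-654 PNA.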

Test [17] is described as follows: qHTS Assay for Identification of Small Molecule Agonists for Hypoxia Response Element Signaling Pathway (AID 914; active = well fitted activation curve with a large enough effect in the signal ratio, with a control signal flat, not every such curve was filed as active; the % refers to the signal ratio; note: % of control where 0% means no effect). The conditions noted are these: ME-180 (cervical carcinoma) HRE-bla reporter, beta-lactamase ratio, CoCl2, 17 h; activation: hits give high values. A digest of the protocol: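 A beta-lactamase reporter under hypoxia response element control in ME-180 cells served as the system. Compound titrations plus EC50 CoCl2 ran 17 h at 37 degrees Celsius; AC50 values were fitted from %Activity.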

Sequence of Cytochrome P450 1A2 (Homo sapiens) (P05177 whole entry, looked up): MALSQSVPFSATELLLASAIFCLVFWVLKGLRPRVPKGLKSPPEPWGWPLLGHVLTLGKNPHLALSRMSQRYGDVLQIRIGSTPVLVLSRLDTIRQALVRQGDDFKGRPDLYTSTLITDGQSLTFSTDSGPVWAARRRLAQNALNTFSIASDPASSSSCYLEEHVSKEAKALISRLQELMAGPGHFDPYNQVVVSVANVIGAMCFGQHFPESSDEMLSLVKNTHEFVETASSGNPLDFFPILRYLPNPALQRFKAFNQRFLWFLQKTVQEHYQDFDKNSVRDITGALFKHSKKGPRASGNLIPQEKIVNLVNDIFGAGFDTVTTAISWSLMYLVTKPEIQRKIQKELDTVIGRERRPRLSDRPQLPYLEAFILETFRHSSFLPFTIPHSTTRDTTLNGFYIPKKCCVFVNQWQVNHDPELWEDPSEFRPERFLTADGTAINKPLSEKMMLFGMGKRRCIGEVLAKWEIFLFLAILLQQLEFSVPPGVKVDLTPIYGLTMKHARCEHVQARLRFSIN
Sequence of Ubiquitin carboxyl-terminal hydrolase 1 (Homo sapiens) (O94782 whole entry, looked up): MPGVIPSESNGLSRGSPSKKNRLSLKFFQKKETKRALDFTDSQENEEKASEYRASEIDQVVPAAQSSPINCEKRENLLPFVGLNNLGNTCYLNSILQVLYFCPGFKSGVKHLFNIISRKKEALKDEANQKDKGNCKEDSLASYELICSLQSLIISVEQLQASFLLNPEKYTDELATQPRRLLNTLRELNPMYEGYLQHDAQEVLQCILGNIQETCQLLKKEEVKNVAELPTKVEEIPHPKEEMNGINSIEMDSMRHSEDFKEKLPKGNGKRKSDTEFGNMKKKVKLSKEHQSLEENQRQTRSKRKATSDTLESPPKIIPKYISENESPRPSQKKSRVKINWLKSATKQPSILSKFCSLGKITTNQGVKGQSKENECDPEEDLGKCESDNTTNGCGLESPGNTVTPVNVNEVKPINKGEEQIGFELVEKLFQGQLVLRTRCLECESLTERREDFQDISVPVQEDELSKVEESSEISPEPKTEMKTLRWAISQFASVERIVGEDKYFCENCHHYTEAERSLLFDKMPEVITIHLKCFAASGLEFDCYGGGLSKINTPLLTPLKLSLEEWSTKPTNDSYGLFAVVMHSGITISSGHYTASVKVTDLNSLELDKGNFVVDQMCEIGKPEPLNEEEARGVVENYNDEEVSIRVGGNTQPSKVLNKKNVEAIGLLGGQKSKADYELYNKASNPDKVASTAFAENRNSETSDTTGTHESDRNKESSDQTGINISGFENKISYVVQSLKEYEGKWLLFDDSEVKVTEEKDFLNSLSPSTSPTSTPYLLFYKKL
Sequence of 3',5'-cyclic-AMP phosphodiesterase 4B (Homo sapiens) (Q07343 whole entry, looked up): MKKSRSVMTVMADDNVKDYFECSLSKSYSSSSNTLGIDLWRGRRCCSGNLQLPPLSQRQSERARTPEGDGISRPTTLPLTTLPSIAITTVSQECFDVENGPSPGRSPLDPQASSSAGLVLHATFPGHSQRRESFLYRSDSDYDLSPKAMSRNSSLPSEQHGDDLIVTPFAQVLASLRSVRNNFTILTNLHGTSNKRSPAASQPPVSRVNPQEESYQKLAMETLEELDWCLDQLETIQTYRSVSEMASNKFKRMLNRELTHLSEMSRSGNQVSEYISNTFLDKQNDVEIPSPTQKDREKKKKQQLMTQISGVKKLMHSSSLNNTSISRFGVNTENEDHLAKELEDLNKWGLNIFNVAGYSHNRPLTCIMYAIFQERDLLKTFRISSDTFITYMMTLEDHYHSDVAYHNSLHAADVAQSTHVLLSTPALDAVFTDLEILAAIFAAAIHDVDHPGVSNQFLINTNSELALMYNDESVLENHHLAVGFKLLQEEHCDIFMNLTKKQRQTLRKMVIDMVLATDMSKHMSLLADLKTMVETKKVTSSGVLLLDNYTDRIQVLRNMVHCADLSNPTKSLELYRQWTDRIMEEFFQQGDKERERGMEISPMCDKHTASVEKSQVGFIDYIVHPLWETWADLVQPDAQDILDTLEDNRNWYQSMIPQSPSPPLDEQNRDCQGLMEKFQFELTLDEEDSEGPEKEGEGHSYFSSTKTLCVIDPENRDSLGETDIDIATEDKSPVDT
Sequence of Cytochrome P450 2C19 (Homo sapiens) (P33261 whole entry, looked up): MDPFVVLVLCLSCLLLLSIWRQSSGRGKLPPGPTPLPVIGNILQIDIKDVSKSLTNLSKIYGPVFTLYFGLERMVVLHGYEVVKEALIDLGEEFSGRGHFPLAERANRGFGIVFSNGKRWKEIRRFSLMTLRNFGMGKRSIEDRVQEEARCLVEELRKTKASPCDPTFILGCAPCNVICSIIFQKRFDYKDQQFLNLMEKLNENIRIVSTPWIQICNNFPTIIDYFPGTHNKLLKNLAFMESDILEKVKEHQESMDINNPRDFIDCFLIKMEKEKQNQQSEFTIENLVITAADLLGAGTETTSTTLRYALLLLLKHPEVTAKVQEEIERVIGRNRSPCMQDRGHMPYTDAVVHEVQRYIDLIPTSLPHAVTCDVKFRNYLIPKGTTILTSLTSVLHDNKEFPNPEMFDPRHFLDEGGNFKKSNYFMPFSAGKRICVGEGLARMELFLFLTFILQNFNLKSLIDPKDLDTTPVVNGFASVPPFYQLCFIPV

Turning to `N#Cc1cccc(-c2cc(-n3ccnc3)ncn2)c1`, the Potency in [1] is more than 11.4 µM; in [3], 0.126 µM (active); in test [6], more than 46 µM; in test [7] it was more than 46 µM; in test [10], 0.398 µM (active); in test [12], 0.158 µM (active). Besides, the activity change, negative = inhibition in [2] is 0.101%; in test [4] it was 4.55%. In [5], the activity, negative = inhibition is 10.7%. The Potency entry in test [8], in test [9], in test [11] and in [14] was “inactive” each time. Moreover, the compound was classed as inactive in [13] and in test [15].
Regarding `CN(C)c1ncc2nc(-c3ccc(F)cc3)c(=O)n(CCC#N)c2n1`, the Potency in test [1] is more than 11.4 µM; in [3], 1.26 µM (active); in test [6] it was more than 9.22 µM; in test [7], more than 46 µM. The activity change, negative = inhibition in test [2] is 4.59%; in test [4], 8.55%. For the same compound, the activity, negative = inhibition in test [5] was 23.5%. For the same compound, the Potency entry in test [8] and in [9] was “inactive” each time. The outcome in test [15] was inactive.
Consider `N#Cc1cccc(-c2nc(Nc3ccccc3)c3ccccc3n2)c1`, for which the Potency was more than 11.4 µM in [1], 1.26 µM (active) in test [3], more than 46 µM in test [6] and more than 46 µM in test [7]. For the same compound, the activity change, negative = inhibition in test [2] was 3.06%; in test [4] it was 15.5%. For the same compound, the activity, negative = inhibition in [5] was 8.9%. The Potency result in test [8], in test [16] and in [14] was “inactive” in each case. Further, the result in [13] and in test [15] was inactive.
In the case of `Cc1noc(C)c1-c1nccc(NCCN2CCOCC2)n1`, the Potency was more than 11.4 µM in test [1], 7.94 µM (active) in [3], more than 46 µM in test [6] and more than 46 µM in test [7]. For the same compound, the values for the activity change, negative = inhibition in [2] and in test [4] were -1.23% and -8.35%, respectively. Besides, the activity, negative = inhibition in [5] was 2.66%. Also, the Potency entry in test [8], in test [9], in [11] and in test [14] was “inactive” each time. Moreover, in [15], the result was inactive.
In the case of `CNc1nc(-c2cccc(C#N)c2)nc2ccccc12`, the Potency in [1] was more than 11.4 µM; in [3], 0.0794 µM (active); in [6], more than 46 µM; in [7], more than 46 µM; in [12], 7.94 µM (active). The values for the activity change, negative = inhibition in [2] and in [4] were -15.2% and 2.31%, respectively. In test [5], the activity, negative = inhibition is 6.92%. In addition, the Potency result in [8], in test [9], in [11] and in [14] was “inactive” each time. Also, the result in [15] was inactive.
In the case of `COc1cccc(-c2nc(NCc3cnc(C)cn3)c3ccccc3n2)c1`, the Potency in [1] is more than 11.4 µM; in test [3], 0.398 µM (active); in test [6], more than 46 µM; in test [7], more than 46 µM; in test [10] it was 2.51 µM (active). The activity change, negative = inhibition in test [2] was -17.2%; in [4], 20.9%. For the same compound, the activity, negative = inhibition in test [5] is -10.4%. In addition, the Potency result in test [8], in [11], in [16] and in test [14] was “inactive” throughout. In addition, the activation in test [17] is 6.27%. In addition, the outcome in test [13] and in test [15] was inactive.
